Assay results: PubChem BioAssay
Activity calls are given as the source filed them.

Assay: growth effects on S. cerevisiae YJM789 – YJM789 clinical isolate, OD600, 24 h, basal, primary screen (AID 1089);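 note: growth of clinical yeast isolate S. cerevisiae YJM 789 seeded 1000 cells per well; test concentration not given here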
Conditions: higher = more signal, called active from +8 up or from −8 down

Structure (SMILES)	z-score
C[C@]1(C(=O)NCCN2CCOCC2)c2ccccc2C(=O)N(Cc2ccc(OC(F)(F)F)cc2)[C@H]1c1ccc(CO)cc1	-0.15 (inactive)
[N-]=[N+]=Nc1ccccc1[C@@H]1OC(c2ccc(OCCCO)cc2)=N[C@]1(CCS(=O)(=O)c1ccccc1)C(=O)NCCN1CCOCC1	-0.564 (inactive)
CC(C)CN1C(=O)[C@@]2(Cc3ccccc31)c1ccccc1C(=O)N(Cc1ccccc1C(F)(F)F)[C@H]2c1ccc(CO)cc1	-1.17 (inactive)
C=CC[C@]1(C(=O)N(C)C)N=C(c2ccc(OCCCO)cc2)O[C@H]1c1ccccc1N=[N+]=[N-]	0.0061 (inactive)
COc1cc2c(cc1OC)CN(C(=O)[C@H]1[C@@H]3C(=O)O[C@@H](c4ccccc4)[C@@H](c4ccccc4)N3[C@@H](c3ccc(OCCO)cc3)[C@]13C(=O)Nc1ccc(C#CC4(O)CCCCCC4)cc13)CC2	3.2 (inactive)
COCCCNC(=O)[C@@H]1c2ccccc2C(=O)N(Cc2ccccc2C(F)(F)F)[C@H]1c1ccc(CO)cc1	-0.409 (inactive)
C=CC[C@]12N=C(c3ccc(OCCCO)cc3)O[C@H]1c1ccccc1N(C)C2=O	-0.167 (inactive)
CCCC[C@@H]1C[C@H]1[C@@H](NC(=O)c1cccnc1)c1ccc(-c2ccccc2)cc1	-1.27 (inactive)
C[C@@H]1ON(c2ccc(C(=O)OC(C)(C)C)cc2)[C@H](c2ccc(Br)cc2)[C@H]1C(=O)N1C(=O)OC[C@H]1Cc1ccccc1	0.689 (inactive)
CC(C)CCC[C@@H](C)[C@H]1CC[C@@]2(C)C3=C(CC[C@]12C)[C@@]1(C)CC[C@H](OC(=O)c2ccc(Br)cc2)C(C)(C)C1CC3 (stereo not given in full)	-1.15 (inactive)
COc1cc2c(cc1O)C(C)N(Cc1cc3c(cc1Br)OCO3)CC2 (stereo not given)	0.406 (inactive)
COc1c(C)cc(-c2cc3c(c(Cc4ccccc4)n2)[Si](C(C)C)(C(C)C)OC3)cc1C	0.784 (inactive)
CN(C)CCCN1C(=O)[C@@]2(c3ccc([N+](=O)[O-])cc3)CC(=O)N(CC34CC5CC(CC(C5)C3)C4)[C@@H]2c2ccc(CO)cc21	0.296 (inactive)
CO[C@H]1O[C@H](CO)[C@@H](OC(=O)Nc2ccc(C(F)(F)F)cc2)[C@H](OC(=O)Nc2ccc3c(c2)OCO3)[C@H]1OC(=O)Nc1ccc2c(c1)OCO2	0.724 (inactive)
NC(=O)NCC#Cc1ccc2c(c1)[C@]1(C(=O)N2)[C@H](C(=O)Nc2nc3ccccc3s2)[C@H]2C(=O)O[C@H](c3ccccc3)[C@H](c3ccccc3)N2[C@@H]1c1ccc(O)cc1	3.89 (inactive)
COCCOC(=O)N1C(=O)[C@@]2(c3cc(C#CC4(O)CCCCCC4)ccc31)[C@H](C(=O)N1CCCCCCC1)[C@H]1C(=O)O[C@H](c3ccccc3)[C@H](c3ccccc3)N1[C@@H]2c1ccc(OCCO)cc1	0.474 (inactive)
COC(=O)[C@@]1(Cc2ccccc2)[C@H]2c3cc(C(=O)N4CCCC4)[nH]c3C[C@H]2CN1C(=O)c1ccccc1	-0.202 (inactive)
CCOC(=O)[C@H]1C/C=C/C[C@H](C(=O)OCC)C(=O)O[C@H]2[C@@H](OC)O[C@H](CO)[C@@H](OC(=O)CCc3ccccc3)[C@@H]2OC1=O	0.491 (inactive)
Cc1ccc(F)cc1S(=O)(=O)N[C@@H]1CCN(Cc2ccc(OC(C)C)cc2)C1	-1.01 (inactive)
COCCOC(=O)N1C(=O)[C@@]2(c3cc(C#CC4=CCCCC4)ccc31)[C@H](C(=O)N1CCN(c3ncccn3)CC1)[C@H]1C(=O)O[C@H](c3ccccc3)[C@H](c3ccccc3)N1[C@@H]2c1ccc(O)cc1	0.783 (inactive)
COC(=O)C1(Cc2ccccc2)C=C2C(=C(C(C)C)C(=O)C2C)CN1 (stereo not given)	0.557 (inactive)
O=C1O[C@H](c2ccccc2)[C@H](c2ccccc2)N2[C@H]1[C@@H](C(=O)O)[C@]1(C(=O)Nc3ccccc31)[C@H]2c1ccc(O)cc1	1.34 (inactive)
COc1ccc(NC(=O)O[C@H]2[C@H](OC(=O)Nc3ccc4c(c3)OCO4)[C@@H](OC(=O)Nc3ccc4c(c3)OCO4)[C@@H](OC)O[C@@H]2CO)cc1	1.5 (inactive)
COc1c(C)cc(-c2cc3c(c(-c4ccccc4)n2)[Si](C(C)C)(C(C)C)OC3)cc1C	0.105 (inactive)
C[C@@H](OCc1ccccc1)C1NC(=O)[C@@]23C(=O)N[C@@H](Cc4ccccc4)C2[C@H](C)[C@@]2(C)O[C@H]2C3/C=C/C/C=C\CNC(=O)CNC1=O (stereo not given in full)	0.569 (inactive)
